Measurements taken from PubChem BioAssay (NCI).
This is part of a sample that, as a whole, favours compounds with a hit. Of some 83,000 tested, about 20% had one in any assay.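 The endpoint reported here, percent growth, reads 100 for growth as untreated, 0 for no net growth and -100 for all cells dead.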 Activity calls are given as the source filed them. How the source made its calls: active means growth percent below 10; inactive means the rest.

Key:
Experiment in all cases: NCI-60 one-dose screen, 48 h (100 = growth as untreated, 0 = no growth, -100 = all killed)
Details in all cases: 10 µM unless noted
[1] = test system: DU-145 prostate
[2] = test system: K-562 leukemia
[3] = test system: MALME-3M melanoma
[4] = test system: MDA-MB-231 breast
[5] = test system: RXF 393 renal
[6] = test system: SF-268 CNS
[7] = test system: SF-295 CNS
[8] = test system: SF-539 CNS
[9] = test system: UACC-257 melanoma
[10] = test system: M14 melanoma
[11] = test system: HCT-15 colon
[12] = test system: HT29 colon
[13] = test system: SNB-75 CNS
[14] = test system: SNB-19 CNS
[15] = test system: U251 CNS
[16] = test system: PC-3 prostate
[17] = test system: SK-MEL-5 melanoma
[18] = test system: UACC-62 melanoma
[19] = test system: LOX IMVI melanoma
[20] = test system: SK-MEL-28 melanoma

Measured: growth

Cc1cc(Nc2cc(N3CCN(C)CC3)nc(/C=C/c3ccccc3)n2)n[nH]1
inactive: [1] 26.9% | [11] 13.4% | [14] 14% | [16] 16.5%
active: [2] -18.8% | [3] -60.6% | [4] 9.8% | [5] -86.6% | [6] -26.1% | [7] -17% | [8] -79.1% | [9] -73.4% | [10] -76.6% | [12] -34.3% | [13] -97.1% | [15] -29.9% | [17] -88.7% | [18] -69.9% | [19] -92.6% | [20] -65.4%

CNC(=O)c1c(C)oc2cc(Oc3ncnc4cc(OC)c(OC)cc34)ccc12
inactive: [1] 101% | [2] 88.4% | [3] 104% | [4] 101% | [5] 66.4% | [6] 70.7% | [7] 96% | [8] 41.6% | [9] 86.6% | [10] 98.2% | [11] 109% | [12] 98.4% | [13] 58.2% | [14] 97.5% | [15] 58.9% | [16] 84.9% | [17] 121% | [18] 104% | [19] 96.5% | [20] 119%

O=S1(=O)OC(c2ccc(O)c(Cl)c2)(c2ccc(O)c(Cl)c2)c2ccccc21
inactive: [1] 103% | [2] 113% | [3] 114% | [4] 109% | [5] 105% | [6] 96.9% | [7] 103% | [8] 93.3% | [9] 98.9% | [10] 105% | [11] 102% | [12] 123% | [13] 78.4% | [14] 103% | [15] 111% | [16] 77.8% | [17] 95.9% | [18] 99.5% | [19] 100% | [20] 114%

CCOc1cc2ncc(C#N)c(Nc3ccc(F)c(Cl)c3)c2cc1NC(=O)/C=C/CN(C)C
active: [1] -56.6% | [2] -16.4% | [3] -77.5% | [4] -38.8% | [5] -83% | [6] -19.9% | [7] 9.82% | [8] -85.9% | [9] -63% | [10] -83.1% | [11] -31.1% | [12] -35.3% | [13] -98.5% | [14] -26.6% | [15] -70.9% | [16] -1.37% | [17] -94.5% | [18] -46.7% | [19] -72.3% | [20] -75.4%

CCNC(=O)Nc1nc2ccc(Oc3ccnc(C(=O)NC)c3)cc2s1
active: [2] 8.24%
inactive: [1] 103% | [3] 67.3% | [4] 73% | [5] 103% | [6] 92.8% | [7] 70.5% | [8] 77.6% | [9] 87.1% | [10] 40.7% | [11] 52.7% | [12] 29.8% | [13] 77.1% | [14] 81% | [15] 58% | [16] 76.1% | [17] 66.8% | [18] 60% | [19] 70.7% | [20] 80.3%

O=C1OCC2=C1C(c1cccc(F)c1)c1cc3c(cc1N2CCO)OCCO3 (stereo not given)
inactive: [1] 14.3% | [3] 46.2% | [4] 24.8% | [6] 34.5% | [9] 89% | [13] 27.3% | [14] 18.6% | [15] 17.8% | [16] 24.8% | [18] 33% | [19] 31.4% | [20] 44.8%
active: [2] 8.66% | [5] 4.45% | [7] -15.9% | [8] -31.7% | [10] -9.63% | [11] 9.75% | [12] 4.94% | [17] 8.33%

C[C@@H](N)c1ccc(C(=O)Nc2ccnc3[nH]ccc23)cc1
inactive: [1] 52.3% | [2] 63.7% | [3] 75.1% | [4] 50% | [6] 50.6% | [7] 61.5% | [8] 11.1% | [9] 68.9% | [10] 64.9% | [11] 68.3% | [12] 32% | [14] 60.7% | [15] 46.7% | [16] 44.9% | [17] 67.8% | [18] 82.1% | [19] 45.5% | [20] 63%
active: [5] -18% | [13] 6.4%

COc1cc2ncnc(Nc3ccc(F)c(Cl)c3)c2cc1NC(=O)/C=C/CN1CCCCC1
active: [1] -42.7% | [2] -28.5% | [3] -80.7% | [4] -68.7% | [5] -92.1% | [6] -74.5% | [7] -55% | [8] -89.9% | [9] -77% | [10] -72% | [11] -49.7% | [12] -63.4% | [13] -97.8% | [14] -47.5% | [15] -77.1% | [16] -58.3% | [17] -99.8% | [18] -84.3% | [19] -90.2% | [20] -85.5%
